The values below come from PubChem BioAssay (NCI).

Among the test systems are SN12C renal; UO-31 renal; TK-10 renal; ACHN renal; CAKI-1 renal; A498 renal; CCRF-CEM leukemia; MOLT-4 leukemia; SR leukemia.
Common to all, as to assay: NCI-60 one-dose screen, 48 h (100 = growth as untreated, 0 = no growth, -100 = all killed)
Conditions in all cases: 10 µM

About 83,000 compounds went through this panel and 20% of them were active in at least one assay; those are over-represented in the sample as a whole.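 A percent growth of 40 corresponds to 60% growth inhibition; 0 means no net growth; -100 means all cells died. Active threshold: below 10.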 Values without a mark were called inactive. The source made the active and inactive calls.

With `N=C(N)c1ccc(-c2ccc(-c3cccs3)o2)cc1`, the growth with SN12C renal is 54.5%; in the assay on UO-31 renal, 65.9%; in the assay with TK-10 renal, 96.5%; with ACHN renal, 62.7%; in the assay on CAKI-1 renal it was 37.8%; with A498 renal, 33.5%. Further, the growth with CCRF-CEM leukemia is 19.9%; with MOLT-4 leukemia, -2.16% (active); in the assay on SR leukemia, -24.5% (active).

Turning to `CC(=O)N1C/C(=C/c2ccc(Cl)cc2)C(=O)/C(=C/c2ccc(Cl)cc2)C1`, the growth in the assay on SN12C renal is -42.4% (active); in the assay with UO-31 renal it was -88.8% (active); in the assay on TK-10 renal it was -15.7% (active); in the assay with ACHN renal, -46.1% (active); with CAKI-1 renal it was -15% (active); in the assay with A498 renal it was -5.57% (active). Besides, the values for the growth in the assay on CCRF-CEM leukemia, with MOLT-4 leukemia and with SR leukemia were -13.3% (active), 0.236% (active) and -15.1% (active), respectively.

Take `Cc1cccc2c(NCCN(C)C)c3cccc(C(=O)NCCN(C)C)c3nc12`: the growth is 15.9% in the assay on SN12C renal; -67.6% (active) with UO-31 renal; -15.9% (active) with TK-10 renal; -44.6% (active) in the assay on ACHN renal; 6.76% (active) in the assay on CAKI-1 renal; 33.8% in the assay on A498 renal. Further, the growth in the assay on CCRF-CEM leukemia is 3.77% (active); in the assay with MOLT-4 leukemia, 1.96% (active); in the assay on SR leukemia it was -14.7% (active).

Regarding `Cc1cccc2c1O/C(=C\c1ccc([N+](=O)[O-])o1)C2=O`, the growth in the assay on SN12C renal is -17.5% (active); with UO-31 renal, -62.6% (active); in the assay with TK-10 renal, -88.2% (active); with ACHN renal, -81.9% (active); in the assay with CAKI-1 renal, -3% (active); with A498 renal, 49%. Also, the growth with CCRF-CEM leukemia is -26.4% (active); in the assay with MOLT-4 leukemia, -14.7% (active); in the assay on SR leukemia, 2.46% (active).

Regarding `N#Cc1ncc(Br)c(NC2CCCCCC2)n1`, the growth in the assay with SN12C renal is 93.5%; in the assay on UO-31 renal it was 84.7%; with TK-10 renal, 134%; with ACHN renal, 100%; in the assay with CAKI-1 renal it was 89.4%; in the assay on A498 renal it was 103%. Moreover, the growth with CCRF-CEM leukemia was 85%; with MOLT-4 leukemia it was 86.8%; with SR leukemia, 80.9%.

On to `COc1cc(NC(=O)CCSc2nc3ccc(C)cc3c(=O)n2Cc2ccccc2)cc(OC)c1OC`, for which the growth is 89.5% in the assay on SN12C renal; 71.2% in the assay on UO-31 renal; 96.1% in the assay on TK-10 renal; 53.3% with ACHN renal; 65.1% in the assay with CAKI-1 renal; 77.6% with A498 renal. Moreover, the growth in the assay on CCRF-CEM leukemia was 105%; in the assay with MOLT-4 leukemia, 103%; in the assay with SR leukemia it was 95.3%.

As to `N#Cc1ncc(-c2ccc(C(F)(F)F)cc2)c(NCc2cc(C(F)(F)F)cc(C(F)(F)F)c2)n1`, the growth is 21.8% with SN12C renal; 26.1% with UO-31 renal; 47.4% with TK-10 renal; 0.868% (active) in the assay with ACHN renal; 17.9% in the assay on CAKI-1 renal; 15.3% with A498 renal. In addition, the growth was 10.5% in the assay on CCRF-CEM leukemia, 21.9% in the assay with MOLT-4 leukemia and 12.1% in the assay with SR leukemia.

Turning to `Clc1ccc(/C=C2\CCCC3=C2N=C2SC=NN2C3c2ccc(Cl)cc2)cc1` (stereo not given), the growth with SN12C renal was 104%; in the assay with UO-31 renal, 86.5%; with TK-10 renal, 112%; with ACHN renal it was 103%; in the assay with CAKI-1 renal, 106%; in the assay on A498 renal, 81.7%. Besides, the growth in the assay with CCRF-CEM leukemia was 86.6%; in the assay with MOLT-4 leukemia, 99%; in the assay on SR leukemia it was 76.3%.

Take `CCOCC(=O)C(C#N)c1ccc(Cl)c(Cl)c1` (stereo not given): the growth was 97.8% with SN12C renal; 82.8% with UO-31 renal; 105% with TK-10 renal; 91.3% in the assay with ACHN renal; 90% in the assay on CAKI-1 renal; 91.6% with A498 renal. Further, the growth with CCRF-CEM leukemia is 86.8%; with MOLT-4 leukemia, 101%; in the assay with SR leukemia, 88.2%.

`FC(F)(F)c1ccc(-c2cnc(-n3cc(COCCN4CCCCC4)nn3)nc2NC2CCCCCC2)cc1`: the growth with SN12C renal was 60.4%; in the assay on UO-31 renal, -6.86% (active); in the assay on TK-10 renal it was -14% (active); in the assay with ACHN renal it was 35.7%; in the assay with CAKI-1 renal it was 46.6%; in the assay on A498 renal, 66%. Further, the growth in the assay on CCRF-CEM leukemia is -5.93% (active); in the assay on MOLT-4 leukemia it was -24.1% (active); with SR leukemia, -37.4% (active).

With `COc1cc(-c2cc(/C=C3\C(=O)Nc4ccc(Cl)cc43)[nH]n2)cc(OC)c1OC`, the growth in the assay on SN12C renal was 7% (active); in the assay with UO-31 renal, 9.62% (active); with TK-10 renal, 27.5%; with ACHN renal it was 23.9%; in the assay on CAKI-1 renal, 17.5%; in the assay with A498 renal, 41.1%. Also, the growth with CCRF-CEM leukemia is 10.7%; in the assay with MOLT-4 leukemia it was -4.3% (active); in the assay on SR leukemia it was 20.4%.

`COc1cc(Cl)cc(-c2nn(-c3cccc(NC(=O)c4ccc(N5CCOCC5)c(C(F)(F)F)c4)c3)cc2-c2ccncc2)c1`: the growth in the assay on SN12C renal is 79.8%; in the assay on UO-31 renal, 40.7%; with TK-10 renal, 90.6%; in the assay with ACHN renal it was 50.1%; in the assay with CAKI-1 renal it was 46.7%; with A498 renal it was 31.5%. Moreover, the growth is 31.7% in the assay with CCRF-CEM leukemia, 38.3% in the assay on MOLT-4 leukemia and 18.4% in the assay with SR leukemia.

Consider `C#Cc1ccc(-n2c(/C=C/c3ccc4ccccc4n3)nc3ncccc3c2=O)cc1`, for which the growth in the assay with SN12C renal was -15% (active); in the assay with UO-31 renal it was -91.7% (active); with TK-10 renal, -44.4% (active); in the assay with ACHN renal it was 2.7% (active); in the assay on CAKI-1 renal it was -20.5% (active); with A498 renal it was -69.1% (active). Also, the growth with CCRF-CEM leukemia is -15.1% (active); in the assay on MOLT-4 leukemia it was -7.6% (active); with SR leukemia, -17.9% (active).

For `COc1cc(-c2nc(-c3nnc(-c4ccc(F)c(Cl)c4)o3)c3ccccn23)cc(OC)c1OC`, the growth in the assay on SN12C renal is 43.9%; with UO-31 renal, 29.5%; in the assay with TK-10 renal, 56.7%; with ACHN renal, 10.7%; in the assay on CAKI-1 renal, 58%; in the assay on A498 renal, 40.6%. Moreover, the results for the growth with CCRF-CEM leukemia, in the assay on MOLT-4 leukemia and in the assay with SR leukemia were 68.6%, 67% and 42.4%, respectively.

Turning to `C#Cc1ccc(-n2c(/C=C/c3cc(OC)cc(OC)c3)nc3ncccc3c2=O)cc1`, the growth was 81.8% in the assay on SN12C renal; 87.6% in the assay with UO-31 renal; 81.6% with TK-10 renal; 67.1% in the assay with ACHN renal; 95.8% in the assay with CAKI-1 renal; 91.9% in the assay with A498 renal. Moreover, the values for the growth with CCRF-CEM leukemia, in the assay on MOLT-4 leukemia and with SR leukemia were 69%, 58.3% and 44.8%, respectively.
